# Measured values taken from PubChem BioAssay (NCATS).
# Records with an inconclusive call do not appear. The source made the active and inactive calls. Calls come from the whole dose curve; as a rule, active = well fitted inhibition curve with a large enough effect; inconclusive = small, poorly fitted or top-dose-only effect; inactive = flat fitted curve, though single readings scatter.
# System: DFO2036
# Test: qHTS profiling for inhibitors of Plasmodium falciparum proliferation (AID 504749); note: nearly all actives have a fitted effect of over 60% in size;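 for activity, negative = inhibition: 0% = DMSO vehicle and full inhibition = artemisinin control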
# Conditions: P. falciparum in erythrocytes, SYBR Green DNA, 72 h; series mostly up to 28.7 µM; activity, negative = inhibition: at the top concentration
# Text: NIH National Institute of Allergy and Infectious Diseases [NIAID] NIH Chemical Genomics Center [NCGC] MLPCN Grant: None Assay Provider: Xinzhuan Su, NIAID NCGC Assay Overview: Plasmodium falciparum is a virulent malarial parasite that kills 1-2 million people worldwide each year. Transmitted by mosquitoes, the sporozoite form of the parasite enters the blood stream to infect hepatocytes, where they become merozoites that infect red blood cells (erythrocytes). Within erythrocytes, merozoites begin a […] cycle of growth and division, after which the parasite is released to infect new red blood cells. Gametocytes, which form within erythrocytes as well, circulate in the bloodstream and are ingested by the mosquito, thereby completing the life cycle. To profile malarial isolates for differential chemical responses and to identify inhibitors of malarial growth, an assay that measures P. falciparum growth and replication within erythrocytes was employed. This assay uses a DNA binding fluorescent dye (SYBR Green) to detect parasite DNA following cell lysis. Because mature erythrocytes lack DNA, only Plasmodium-derived DNA is detected.
# NCGC Assay Protocol Summary: The SYBR Green viability assay was adapted from a method described previously (Plouffe et al., 2008). For screening 3 ul culture medium was dispensed into 1536 well black clear bottom plates (Aurora Biotechnologies) using a Multidrop Combi (Thermo Fisher Scientific Inc.), 23 nL compounds in DMSO were added by a pin tool (Kalypsys), and 5 ul of erythrocytes infected with P. falciparum (0.3% parasitemia, 2.5% hematocrit final concentration) were added. The plates were incubated at 37 C in a humidified incubator in 5% CO2 for 72 h, and 2 ul lysis buffer (20 mM Tris HCl, 10 mM EDTA, 0.16% saponin, 1.6% triton X, 10X SYBR Green I supplied as 10,000X […] by Invitrogen) was added to each well. The plates were mixed for 25 sec with gentle shaking and incubated overnight at room temperature in the dark. The following morning, fluorescence intensity at 485(14) nm excitation and 535(25) nm emission wavelengths was measured on an EnVision (Perkin Elmer) plate reader. Plate reads were normalized relative to the control inhibitor (0.29 uM artemisinin) and vehicle (DMSO) wells present on each plate and then corrected by an algorithm using vehicle-only control plates at the beginning and end of the compound plate stack.
# Potency is the fitted concentration of half-maximal effect.
SMILES,"activity, negative = inhibition",Potency
CNC(C)[C@@H](O)c1ccccc1 (stereo not given in full),-1.05% (inactive),–
C=CC1CN2CCC1CC2C(OC(=O)OCC)c1ccnc2ccc(OC)cc12 (stereo not given),–,6.31 µM (active)
NCC[C@H](O)C(=O)N[C@H]1C[C@@H](N)[C@@H](O[C@H]2O[C@@H](CN)[C@@H](O)[C@@H](O)[C@@H]2N)[C@@H](O[C@H]2O[C@@H](CO)[C@@H](O)[C@@H]2O)[C@@H]1O,4.94% [at 12.8 µM] (inactive),–
C[C@]12CC[C@H](O)C[C@H]1CCC1C2CC[C@]2(C)[C@@H](c3ccc(=O)oc3)C[C@H]3O[C@]132 (stereo not given in full),-9.22% (inactive),–
CC(=O)OC1C[C@H](O[C@@H]2C(O)C[C@H](O[C@@H]3C(O)C[C@@H](OC4CC[C@]5(C)C(CCC6C5CC(O)[C@@]5(C)C(C7=CC(=O)OC7)CC[C@@]65O)C4)OC3C)OC2C)O[C@H](C)[C@H]1O[C@H]1OC(CO)C(O)C(O)C1O (stereo not given in full),4.59% (inactive),–
O=C1C=C2C=CC3C[C@@]2(O1)C1CCCCN31 (stereo not given in full),–,12.6 µM (active)
CC(=O)O[C@H]1CC[C@@]2(C)C(=CC[C@@H]3[C@H]2CC[C@]2(C)C(=O)CC[C@H]32)C1,8.02% [at 12.8 µM] (inactive),–
C[C@H](NC(C)(C)C)C(=O)c1cccc(Cl)c1,-5.33% (inactive),–
C[N+]1(C)[C@@H]2CC[C@H]1CC(OC(=O)[C@@H](CO)c1ccccc1)C2 (stereo not given in full),2.67% [at 12.8 µM] (inactive),–
CNc1ccc(C(=O)CC(O)CCC(C)C2OC(=O)CC(O)CC(=O)CC(O)CC(O)CC(O)CC(O)CC3(O)CC(O)C(C(=O)OC)C(CC(O[C@@H]4OC(C)C(O)C(N)C4O)/C=C/C=C/C=C/C=C/C=C/C=C/C=C/C2C)O3)cc1 (stereo not given in full),10.2% (inactive),–
O=c1ccc2cc(O[C@H]3O[C@@H](CO)[C@@H](O)[C@@H](O)[C@@H]3O)c(O)cc2o1,1.62% [at 12.8 µM] (inactive),–
CC(C)(O)C1C2OC(=O)C1[C@]1(O)C[C@H]3O[C@]34C(=O)O[C@H]2[C@]14C (stereo not given in full) (tested in a mixture with another compound),-1.67% (inactive),–
CN(C)[C@@H]1C(=O)C(C(N)=O)=C(O)[C@]2(O)C(=O)C3=C(O)c4c(O)ccc(Cl)c4[C@](C)(O)[C@H]3C[C@@H]12,1.48% [at 12.8 µM] (inactive),–
CCN[C@]1(c2cccs2)CCCCC1=O,-4.48% [at 12.8 µM] (inactive),–
C#CCN(C)[C@@H](C)Cc1ccccc1,3.32% (inactive),–
CC[C@@]1(c2ccc(N)cc2)CCC(=O)NC1=O,15.9% (inactive),–
C[N+]1([O-])[C@@H]2CC(OC(=O)[C@@H](CO)c3ccccc3)C[C@@H]1[C@H]1O[C@H]12 (stereo not given in full),–,inactive
Clc1ccc([C@@H](OCCN2CCCCC2)c2ccccc2)cc1,-19.3% [at 12.8 µM] (inactive),–
ClC1=C(Cl)C2(Cl)C3C4CC(C5OC45)C3C1(Cl)C2(Cl)Cl (stereo not given),-5.67% (inactive),–
CC(=O)OCC(=O)[C@@H]1CC[C@H]2[C@H]3CC[C@H]4C[C@@H](O)CC[C@]4(C)[C@@H]3C(=O)C[C@@]12C,-1.05% [at 12.8 µM] (inactive),–

SMILES,"activity, negative = inhibition",Potency
C[C@]12CC[C@H](OS(=O)(=O)O)CC1=CCC1C2CC[C@]2(C)C(=O)CC[C@@H]12 (stereo not given in full),-9.9% (inactive),–
CCCC[N+]1(C)C2CC(OC(=O)C(CO)c3ccccc3)CC1C1OC12 (stereo not given),1.67% (inactive),–
C[C@H]1CN(C2CCC(C#N)(c3ccc(F)cc3)CC2)CC[C@@]1(C(=O)O)c1ccccc1 (stereo not given in full),-1.59% [at 12.8 µM] (inactive),–
CC[C@@H]1[C@@H]2C[C@H]3[C@H]4N(C)c5ccccc5[C@@]45C[C@@H]([C@@H]2[C@@H]5O)N3[C@H]1O,-15% [at 12.8 µM] (inactive),–
O=[As]O[As]=O (stereo not given),–,12.6 µM (active)
C[C@@]12CCC(=O)C=C1C=C[C@H]1[C@H]3CC[C@](O)(CCC(=O)O)[C@]3(C)CC[C@@H]12,-0.136% [at 12.8 µM] (inactive),–
COc1cc(N)c(Cl)cc1C(=O)N[C@@H]1CN2CCC1CC2,4.15% (inactive),–
C[C@H](N)[C@@H](O)c1ccccc1,4.18% [at 12.8 µM] (inactive),–
CCC(C)C1O[C@]2(C=CC1C)CC1CC(C/C=C(\C)[C@H](OC3CC(OC)C(O[C@H]4CC(OC)[C@@H](O)C(C)O4)C(C)O3)[C@@H](C)/C=C/C=C3\COC4C(O)C(C)=C[C@H](C(=O)O1)[C@@]34O)O2 (stereo not given in full),–,11.2 µM (active)
C[C@]12CC[C@H]3[C@@H](CCC4=CC(=O)CC[C@@]43C)[C@@H]1CC[C@@H]2O,0.706% (inactive),–
C[C@]12CC[C@H](O)CC1=CCC1C2CC[C@]2(C)C(=O)CC[C@@H]12 (stereo not given in full),8.22% (inactive),–
CO[C@@H](COC(N)=O)C1=C(N2CC2)C(=O)C(C)=C(N2CC2)C1=O,–,0.794 µM (active)
CN[C@@H](C)[C@H]1CC[C@@H](N)[C@@H](O[C@@H]2[C@@H](O)[C@@H](O[C@H]3OC[C@@](C)(O)[C@@H](NC)[C@@H]3O)[C@H](N)C[C@@H]2N)O1 (tested in a mixture with another compound),-0.219% [at 12.8 µM] (inactive),–
COc1cc2c(cc1OC)[C@@]13CCN4CC5=CCOC6CC(=O)N2C1[C@H]6[C@@H]5C[C@@H]43 (stereo not given in full),-13.5% (inactive),–
CNC[C@H](O)c1ccc(O)cc1,9.08% [at 12.8 µM] (inactive),–
CCNC[C@H](O)c1cccc(O)c1,-2.71% [at 12.8 µM] (inactive),–
Oc1ccc2c3c1O[C@H]1[C@@H](O)CC[C@@]4(O)C(C2)N(CC2CCC2)CCC314 (stereo not given in full),13.6% (inactive),–
CC(C)N(CC[C@@](C(N)=O)(c1ccccc1)c1ccccn1)C(C)C,0.83% (inactive),–
[Hg+][c]1ccccc1,11.9% (inactive),–
C[C@@H]1O[C@H](O[C@@H]2C=C3CC[C@H]4[C@@H](CC[C@]5(C)[C@@H](c6ccc(=O)oc6)CC[C@]45O)[C@@]3(C)CC2)[C@@H](O)[C@H](O)[C@@H]1O,-8.58% [at 12.8 µM] (inactive),–
